High-throughput results deposited in PubChem BioAssay by National Center for Advancing Translational Sciences (NCATS).
Nrf2 ARE act = Nrf2 pathway activation; 410,000 tested, 0.31% active; Potency, µM (highest dose often 46.1 µM), inactives show at the highest dose activation, most hits filed as activators; AREc32 ARE-luciferase reporter (MCF7-derived line), luminescence, 24 h; note: potency is the fitted concentration of half-maximal effect; % of control where 0% means no effect; nearly all actives have a fitted effect of over 65% in size
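ARE activation measured as luciferase luminescence (Steady-Glo, 30 min RT) in AREc32_Fluc cells after 24 hr compound exposure at 37 deg C, 5% CO2; cells seeded overnight at 1000/well in OPTI-MEM, 5% FBS.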
A549 viability = counter-screen for Nrf2 inhibitors: cytotoxicity in A549 cells | A549 ARE-Fluc cells, CellTiter-Fluor viability, 18-24 h | Potency, µM (doses to about 46 µM), for the others: at the top dose activity change, negative = cytotoxicity, usual class: inhibitors | 390,000 tested, 0.16% active | AID 504648; note: potency is the fitted concentration of half-maximal effect; % is set by controls: 0 for no effect and ±100 for the full control effect
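Cytotoxicity counterscreen: CellTiter-Fluor fluorescence was measured in A549 ARE_Fluc cells after 18-24 h of compound exposure in a concentration series. The subsequent BugLite luminescent read reports ARE-luciferase activity.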
p53 reactivator = mutant p53 re-activation in reporter cells; H1299 p53-A138V BP100-luciferase reporter, luminescence, 24 h; Potency, µM (highest dose often 92.2 µM), without a hit: at the top dose activity change, positive = activation, hits mostly activators; 320,000 tested, 0.063% active; note: potency is the fitted concentration of half-maximal effect; % of control where 0% means no effect; nearly all actives have a fitted effect of over 45% in size
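H1299 (p53-null), stable ts p53-A138V + BP100-Luc; 1000 cells/well, Opti-MEM/10% FBS; cpd 4 pt, 1:5; 24 h, 37 deg C, 5% CO2; detection reagent 10 min RT; luminescence.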
BRCA1 expr act = activators of BRCA1 expression. MCF7-BRCA1-FFLuc reporter, luminescence, 48 h; response scale: scaled: vehicle 0%, 10 µM genistein 100%. Potency, µM (highest dose often 46.1 µM), without a hit: at the top dose activation, actives largely listed as activators. 380,000 tested, 1.1% active. AID 624202; note: potency is the fitted concentration of half-maximal effect; nearly all actives have a fitted effect of over 80% in size
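Compounds are tested at multiple concentrations on MCF7 BRCA1-luciferase reporter cells seeded at 2000 per well; after 48 h, a single luminescence end-point is taken and curves fitted to the normalized data.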
IL2 activator = activates IL-2 in a cell-based reporter assay; IL-2 activation reporter assay, cell-based qHTS; stimulated with anti-CD3/CD4/CD28 beads; in transgenic mouse T cells; activation, % (series mostly up to about 46 µM); 360,000 tested, 0.065% active; in the data active = activation above about 50%; inconclusive = mostly about 30% to 49%; note: 0% is about no effect
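Using fluorescent plate cytometry, EGFP and DsRed are detected in transgenic mouse T cells stimulated 18 h at 37 degrees C with antibody-coated beads after 60 min compound pretreatment.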
Nrf2 inh = Nrf2 pathway inhibition; A549 ARE-Fluc reporter, luciferase luminescence, 18-24 h; Potency, µM (series often up to 46 µM), for the others: at the highest dose activity change, negative = inhibition, actives largely listed as inhibitors; 360,000 tested, 2.1% active; AID 504444; note: potency is the fitted concentration of half-maximal effect; % is set by controls: 0 for no effect and ±100 for the full control effect; nearly all actives have a fitted effect of over 60% in size
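Concentration-response testing used A549 ARE_Fluc cells at 5000 cells/well. Following an 18-24 h compound incubation, viability was read by fluorescence (Ex 405/Em 525) and luciferase output by luminescence.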
The depositor's hits bear a star; ? = inconclusive; nt = no result given; [ ] = dose if it differs, or a comment. Compounds with a hit are over-represented: about 3.2% of the library has one in this group of screens. Unless noted, calls come from the whole dose curve; as a rule, active = well fitted curve in the direction sought with a large enough effect; inconclusive = small, poorly fitted or top-dose-only effect, or another doubt; inactive = no such curve, though single readings can be large; an effect the other way counts as inactive or inconclusive.

SMILES	Nrf2 ARE act	A549 viability	p53 reactivator	BRCA1 expr act	IL2 activator	Nrf2 inh
Cc1cc(C2=NNC(=NC3CC3)SC2)c(C)n1-c1ccccc1	-3%	0%	-26%	-83%	-1	6.5µM*
COc1ccc(OC)c(-c2nc(CN3CCN(C(=O)c4ccco4)CC3)c(C)o2)c1	0%	0%	-3%	-14%	-2	-21%
O=[N+]([O-])c1cccc(S(=O)(=O)N2CCN(c3nc(-c4ccccc4)nc4ccccc34)CC2)c1	nt	1%	nt	12%	nt	-4%
O=C(NCC(=O)N1CCN(Cc2ccccc2)CC1)c1ccc(Br)cc1	0%	-12%	-5%	0%	-2	?
COc1ccccc1NC(CC(=O)c1ccccc1)C(=O)OCC(=O)c1ccc(C)cc1 (centres undefined)	12%	-1%	?	-23%	-1	?
COc1ccc(C2c3c(oc4ccccc4c3=O)C(=O)N2c2nc(C)c(C)s2)cc1 (centres undefined)	1%	-2%	nt	nt	nt	4%
COc1cccc(C2c3c(ncn(CCN4CCOCC4)c3=N)Oc3ccc4ccccc4c32)c1 (centres undefined)	nt	-10%	nt	nt	nt	4%
C=C1C(=O)O[C@H]2C1CC[C@@](C)(O)C13C=CC(C)(C21)C1(C3)C(=O)O[C@@H]2C3C(C)=CCC3[C@](C)(O)C[C@H](OC(C)=O)C21 (some centres undefined)	16µM*	-10%	-9%	-35%	6	-28%
Cn1c(COc2ccc(Cl)cc2)nnc1SCc1ncc(-c2ccccc2)o1	2%	-30%	-2%	4%	1	16µM*
Cc1cc(O)c(C(c2ccccc2Cl)N2CCN(c3ccccc3)CC2)c(=O)n1Cc1ccco1 (centres undefined)	-1%	12%	nt	nt	nt	nt
CCOc1ccc(-c2ccc(SCC(=O)NCC3CCCO3)nn2)cc1 (centres undefined)	2%	6%	15%	4µM*	0	?
O=Cc1sc(Nc2ccccc2)nc1Cl	14µM*	3%	21%	-24%	2	9%
COc1ccccc1OCCn1nc2ccccc2c1OC	nt	nt	nt	nt	0	nt
Cc1ccc(Cn2c(SCC(=O)N/N=C/c3ccc(C)o3)nc3ccccc32)cc1	9%	-1%	-1%	-41%	3	-14%
OCCC#Cc1c(-c2ccsc2)sc2ccccc12	2.5µM*	5%	nt	-30%	0	7%
COC(=O)[C@]1(C)CCC[C@@]2(C)C3CC[C@@]4(C)C[C@]3(CCC21)CC(=O)N4Cc1ccc(OC)cc1 (some centres undefined)	0%	-7%	-9%	-40%	0	15µM*
COc1ccc(-c2[nH]c(-c3cc(OC)c4c(c3)OCO4)nc2-c2ccccc2)cc1	2%	?	16%	-76%	-1	23µM*
Cc1ccc(NC(=O)c2c(NC(=O)C(F)(F)F)sc3c2CCCCC3)cc1	-1%	?	nt	nt	nt	2.6µM*
Cc1ccc(C)c(-c2nnc(NC(=O)c3ccc([N+](=O)[O-])o3)o2)c1	3.5µM*	-25%	?	-84%	-3	-8%
CCN(CC)c1ccc(/C=N/N2CCOCC2)cc1	0%	-8%	nt	3.2µM*	1	?
COc1ccc(NC(=O)c2cc(C)on2)cc1	0%	-5%	?	7.1µM*	-1	1%
CC(=O)Cc1nsc(Nc2ccc(F)cc2)n1	4%	6%	22%	?	-3	?
Cc1ccc(/C=N/NC(=O)c2ccc3c(c2)OCCO3)s1	0%	-6%	12%	2.5µM*	-2	?
O=C(NCc1ccc(F)cc1)c1ccc(Nc2nc3ccccc3n3nnnc23)cc1	0%	1%	nt	nt	nt	?
Nc1c(C(=O)Nc2nccs2)sc2nc(-c3cccs3)cc(C(F)(F)F)c12	15%	-12%	5%	-49%	104*	-10%
SMILES	Nrf2 ARE act	A549 viability	p53 reactivator	BRCA1 expr act	IL2 activator	Nrf2 inh
COc1ccc(/C(C#N)=C/c2ccccn2)cc1	22%	0%	?	2.8µM*	-2	?
Cn1cc(S(=O)(=O)N2CCCCCC2)cc1C(=O)Nc1ccc(Cl)c(C(F)(F)F)c1	-1%	-11%	nt	3%	nt	nt
COc1ccc(Cn2c(=O)n(-c3ccc(OC)cc3)c(=O)c3c2c2cc(OC)ccc2n3C)cc1	4%	4%	nt	nt	nt	nt
Cn1c(CN2CCCCC2)nc2cc(NC(=O)c3ccc(Cl)cc3)ccc21	0%	-5%	2%	-46%	0	5.8µM*
O=C(COCc1cc(-c2cccs2)on1)Nc1cc(Cl)ccc1O	3.5µM*	0%	nt	nt	nt	-11%
COc1ccccc1NS(=O)(=O)c1ccc2c(c1)NC(=O)C(C)S2 (centres undefined)	4%	-17%	-4%	-25%	-2	0%
COc1cc(/C=C/c2nc(C#N)c(NC3CCCCC3)o2)cc(OC)c1OC	8%	-4%	nt	nt	nt	-23%
COP1(=O)CC(O)C(O)C(COCc2ccccc2)O1 (centres undefined)	nt	-1%	nt	nt	nt	10%
Cc1ccc(NC(=O)Cn2cnc3sc(C(=O)O)c(C)c3c2=O)cc1Cl	-1%	-2%	nt	nt	nt	9%
N#Cc1ccc(C[C@H](C(=O)O)N2C(=O)c3ccc(C(=O)O)cc3C2=O)cc1	nt	0%	nt	nt	nt	11%
Cc1cc(C)cc(NC(=O)CN(C)S(=O)(=O)c2ccc3c(c2)CCC(=O)N3)c1	0%	-9%	nt	nt	nt	15%
CCN1CCN(C2=C(Cl)C(=O)N(Cc3ccccc3)C2=O)CC1	?	1%	20%	-11%	-1	1%
Cc1c(C(=O)N2CCOCC2)oc2c1-c1nn(CC(=O)NCc3ccccc3)cc1CC2	-1%	4%	nt	nt	nt	-14%
CN(CC(=O)Nc1ccccc1Cl)C(=O)c1cccc(S(=O)(=O)N2CCN(c3ccc(F)cc3)CC2)c1	0%	-15%	?	-53%	-4	5.2µM*
COc1ccc(NC2=C(Cl)C(=O)N(CCc3ccccc3)C2=O)c(OC)c1	13µM*	0%	?	59%	0	1%
O=C(COC(=O)c1cccs1)Nc1nc(-c2ccccc2)cs1	2%	2%	6%	84%	0	20%
O=C(/C=C/c1ccc(Cl)cc1)Nc1ccc(CN2CCOCC2)cc1	2%	?	-2%	-1%	-3	21µM*
COc1ccc(-c2cc(C)no2)cc1S(=O)(=O)Nc1cccc(C(F)(F)F)c1	1%	5%	nt	nt	nt	18µM*
N=c1oc2cc(O)ccc2cc1C(=O)Nc1ccc(F)cc1	2%	24%	21%	1.6µM*	-1	-18%
